# Compound activity: PubChem, National Center for Advancing Translational Sciences (NCATS)
# ClpP mod: qHTS Assay for Activators of ClpP; ATP-dependent Clp protease proteolytic subunit (Bacillus subtilis (strain 168)), P80244; purified B. subtilis ClpP, FRET peptide cleavage, 20 min; actives 1.9% (n = 340,000); Potency, µM (series often up to 57.5 µM), without a hit: at the highest dose activity change, negative = active; AID 651965, 2013; active = well fitted falling curve with a large enough effect; inconclusive = small, poorly fitted or top-dose-only effect; inactive = no such curve, though single readings can be large or run the other way; also: potency is read from the fitted curve at half-maximal effect; the source files actives as falling curves though it sought activators and does not explain the sign; nearly all actives have a fitted effect of over 65% in size
#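 FRET quenching reversal measured ClpP activation: 10 microg/mL B. subtilis ClpP at pH 8 with the FRET-FV decapeptide, read at 430 nm after 320 nm excitation. The 20-min minus 0-min signal was scaled between DMSO/no-enzyme wells and ADEP (5.8 microM final).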
# TRPV1 agonist: human TRPV1 agonism | TRPV1-expressing cells, Fluo-8 calcium influx, agonist mode | activation, % at 8.33 µM | actives 0.19% (n = 320,000); in the data active = activation above about 80%; inconclusive = between about 30% and that limit; also: 0% is about no effect
#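 TRPV1-expressing cells were cultured overnight at 35.5C and loaded with Fluo-8 calcium dye for 40 to 90 min at room temperature. After a 10 s baseline, compound was added and calcium influx was read kinetically for 3 min (ex 480/em 520 nm).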
# p53 reactivation: restores transcriptional activity of mutant p53 | AID 504706 | actives 0.063% (n = 320,000) | Potency, µM (titrated, usually from 92.2 µM), for inactives: at the highest dose activity change, positive = activation, actives largely listed as activators | H1299 p53-A138V BP100-luciferase reporter, luminescence, 24 h; active = well fitted activation curve with a large enough effect; inconclusive = small, poorly fitted or top-dose-only effect; inactive = no such curve, though single readings can be large or run the other way; also: potency is read from the fitted curve at half-maximal effect; % of control where 0% means no effect; nearly all actives have a fitted effect of over 45% in size
#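 p53-null H1299 cells stably carrying temperature-sensitive p53-A138V and a BP100-luciferase reporter were pinned with compounds (4-point, 1:5 series) and held 24 hrs at 37 deg C. Luminescence was read 10 min after detection reagent.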
# KCNH2 3.1 inh: KCNH2 3.1 (human) potassium channel inhibition. U2OS KCNH2 3.1, thallium flux FluxOr; stronger effect = lower value. activity change, % (tested at about 1.8 µM). actives 0.95% (n = 340,000);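 active = maximum activity change below -70%; inconclusive = maximum activity change from -70% to -50%; inactive = maximum activity change above -50%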;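 also: thallium influx rate constant from kinetic fluorescence after stimulation buffer; % is scaled to controls: 0 for no effect and ±100 for the full control effect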
#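 We transduce U2OS cells with the mutant 3.1 virus, culture them overnight, load FluxOr with Red40 quencher for 45 min, then add stimulation buffer and read kinetically for 2 min to derive a normalized rate constant.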
# KCNH2 WT inh: inhibitors of human wildtype KCNH2 potassium channel; Q12809; U2OS, BacMam KCNH2, thallium flux FluxOr; stronger effect = lower value; activity change, % at 1.84 µM; actives 0.37% (n = 340,000); AID 720551;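 active = maximum activity change below -70%; inconclusive = maximum activity change between -70% and -50%; inactive = maximum activity change above -50%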; also: % is scaled to controls: 0 for no effect and ±100 for the full control effect
#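 U2OS cells transduced with wild-type KCNH2 virus are loaded with FluxOr dye for 45 min, and thallium flux is measured in kinetic reads before and after stimulation buffer. Rate constants are normalized to DMSO controls.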
# TRPV1 PAM: human TRPV1 potentiation | Q8NER1 | TRPV1-expressing cells, Fluo-8 calcium influx, capsaicin EC20 potentiation | potentiation, % at 8.33 µM | actives 0.02% (n = 320,000) | AID 540277; in the data active = potentiation above about 80%; inconclusive = between about 30% and that limit; also: 0% is about no effect
#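 Cells expressing TRPV1 were dye-loaded with Fluo-8 and read kinetically: 10 s baseline, 3 min after compound (agonist portion), then 2 min after EC20 capsaicin (allosteric enhancer portion). Calcium-bound dye fluorescence at 480/520 nm.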
# * marks the source's active call; other numbers are inactive results; ? = inconclusive; . = no result given. In the library only some 2.6% were active in any assay of this set; here they are far more common.
SMILES,ClpP mod,TRPV1 agonist,p53 reactivation,KCNH2 3.1 inh,KCNH2 WT inh,TRPV1 PAM
COc1cc(C(=O)COC(=O)C2CCN(c3ccc(C(F)(F)F)cn3)CC2)ccc1OC(F)F,-3%,5,0%,-79*,-7,-12
Cc1ccc(-c2cc(C(=O)Nc3cccnc3)c3ccccc3n2)s1,16µM*,22,-3%,.,-12,-3
O=C(OC(C(=O)N1CCOCC1)c1ccccc1)c1c2c(nc3ccccc13)CCCC2 (stereo not drawn),-16%,.,.,.,.,.
N#Cc1nc(-c2ccco2)oc1NCCc1ccccc1,28µM*,?,-2%,7,-8,-3
COn1c(-c2ccccc2)nc2ccc(Cl)cc21,-3%,20,?,-94*,-6,-43
COC(=O)c1ccc(Sc2ccc(C)cc2)c(N)c1,28µM*,1,?,-2,-5,?
Cc1ccc(NC(=O)CSc2nnc(N)s2)c(C)c1,-1%,.,.,.,.,.
Cn1c(N)c(C(=O)COC(=O)c2ccccc2C(F)(F)F)c(=O)n(C)c1=O,-17%,.,11%,-93*,-3,.
O=c1c2ccccc2oc2ccc(-c3ccoc3)cc12,-15%,.,.,.,.,.
C=CCn1c(SCCOc2ccc(OC)cc2)nnc1C(C)NC(=O)Cc1ccc(OC)cc1 (stereo not drawn),-1%,-6,3%,-101*,6,9
COc1ccc(-n2nnnc2/C=C/Nc2cc(C(F)(F)F)ccc2OC)cc1,28µM*,2,8%,1,-1,-8
COC(=O)C(NC(=O)CC(C)C)(Nc1nc2c(s1)CCCC2)C(F)(F)F (stereo not drawn),-1%,.,.,.,.,.
O=C(CSc1nc(O)c(C2CCCCC2)c(=O)[nH]1)NCC1CCCO1 (stereo not drawn),-3%,0,?,2,-4,?
Cc1ccc(C(=O)NC(=S)Nc2ccc(CN3CCCCC3)cc2)c(C)c1,.,0,2%,-73*,27,-1
COc1ccc(C2C3=C(CCCC3=O)Nc3c(-c4ccccc4)c(C)nn32)cc1 (stereo not drawn),?,?,-10%,14,-3,-7
Fc1ccc2nc(Nc3nc4cc5c(cc4s3)OCO5)sc2c1,?,-2,?,-3,0,1
CCN(CC)c1ccc(/C=N\NC(N)=O)cc1,25µM*,-1,-6%,-2,-13,17
CCOc1ccc(N(C(=O)CNC(=O)c2ccco2)C(C(=O)NC2CCCC2)c2cccnc2)cc1 (stereo not drawn),.,-6,3%,16,0,-7
O=C(Cn1c(=O)c2c(ncn2Cc2ccccc2)n(Cc2ccccc2)c1=O)NC1CC1,0%,1,2%,-90*,-3,-1
COc1cccc(C(=O)COC(=O)c2cc(-c3cccs3)nc3ccccc23)c1,4%,.,.,.,.,.
C#CCn1c(COc2ccccc2C)nc2ccccc21,3%,.,.,.,.,.
COc1ccc(NC(=O)c2ccc(-c3ccccc3)cc2)cc1NS(=O)(=O)c1ccc(F)cc1,?,0,7%,-77*,-2,-15
COC(=O)c1ccc(NC(=O)CN2CCCC2)cc1,-1%,-5,9%,0,-6,-2
CCCCN1CCc2c([nH]c3ccccc23)C1=O,20µM*,-1,22%,-19,-6,2
COc1ccc(Cn2c(CCC(=O)O)nc3cccnc32)cc1,0%,1,21%,-72*,-4,1
SMILES,ClpP mod,TRPV1 agonist,p53 reactivation,KCNH2 3.1 inh,KCNH2 WT inh,TRPV1 PAM
CCc1nc2ccc(C(=O)Nc3cc(-c4ccccc4)ccc3OC)cn2c1N(C)Cc1nccs1,-8%,.,.,.,.,.
COc1ccc(S(=O)(=O)NNC(=O)c2cc3c4ccccc4n(C)c3s2)cc1,35µM*,-4,-9%,5,-5,3
COc1ccc(C(=O)NC(=S)Nc2ccc(CN3CCCCC3)cc2)cc1Cl,1%,4,-2%,-37,2,?
O=C(c1cc2ccccc2oc1=O)N1CCN(c2ccc(N3CCOCC3)nn2)CC1,-4%,1,1%,-88*,-10,-5
Cc1cc(Br)ccc1NC(=O)c1sc2ncnc(N3CCN(c4ccccn4)CC3)c2c1C,-14%,5,-1%,-110*,-106*,5
CC1CCCCN1C(=S)Nc1ccc2nc3n(c(=O)c2c1)CCCCC3 (stereo not drawn),28µM*,-1,4%,-1,0,-4
COc1cccc(C(=O)NCC(c2ccc(N(C)C)cc2)N2CCc3ccccc32)c1 (stereo not drawn),-11%,.,.,.,.,.
CN(C)c1ccc(N=Cc2ccnc3ccccc23)cc1,-1%,.,.,.,.,.
CC1CCCN(C(=O)COC(=O)c2n[nH]c3ccccc23)C1 (stereo not drawn),22µM*,-1,19%,15,-4,?
O=C1CSC(c2cn(-c3ccccc3)nc2-c2cc3ccccc3oc2=O)N1Cc1ccccc1 (stereo not drawn),28µM*,17,-3%,-48,-9,3
O=[N+]([O-])c1ccc2c(c1)C(O)n1ncnc1S2 (stereo not drawn),.,-1,2%,-84*,-10,0
CCOc1ccccc1NC(=O)c1nc(SCc2ccccc2F)ncc1Cl,1%,.,.,.,.,.
O=Cc1ccc(N2CCCC2)o1,.,1,0%,1,7,-4
CCN1N=C(c2ccccc2)Cn2c1nc1ccccc12,14µM*,90*,3%,.,-18,-14
COc1ccc(Br)cc1CNC(=O)C1CCCCN1S(=O)(=O)c1ccc(F)cc1 (stereo not drawn),-1%,.,.,.,.,.
CC(Oc1ccccc1)C(=O)N[C@@H]1C(=O)N2C(C(=O)O)C(C)(C)S[C@H]12 (stereo partly drawn),0%,.,.,.,.,.
OCc1cn(-c2ccccc2)nc1-c1ccc(-c2nn(-c3ccccc3)cc2CO)cc1,28µM*,8,2%,-8,9,15
COCCNC(=O)c1cc2c(c(-c3cccc(C#Cc4ccc(OC)c(OC)c4)c3)n1)[C@@H](CCO)N(S(=O)C(C)(C)C)C2 (stereo partly drawn),-6%,.,.,.,.,.
CCC(Oc1ccccc1)C(=O)N1CCN(C(=O)C(CC)Oc2ccccc2)CC1 (stereo not drawn),1%,-1,-1%,0,18,-9
COc1cc(-c2cc(-c3ccccc3)nc(SCC(=O)Nc3nccs3)c2C#N)cc(OC)c1OC,25µM*,4,-5%,-2,-13,25
CCOC(=O)CC(=O)CSCC(=O)Nc1ccc(C)cc1,-2%,0,13%,-75*,-8,3
CCN1CCN(c2ccc(NC(=O)c3ccc(Br)o3)cc2)CC1,0%,5,.,18,24,0
